Assay outcomes deposited in PubChem BioAssay by National Center for Advancing Translational Sciences (NCATS).
This is a sample that favours compounds with a hit; in the whole collection about 1.6% have one here.
gsp ag: gsp mutant agonism; gsp mutant cells, cAMP HTRF, 30 min; Potency, µM (titrated, usually from 76.9 µM), usual class: activators; 340,000 compounds, 0.13% hits; active = well fitted activation curve with a large enough effect; inconclusive = small, poorly fitted or top-dose-only effect, or another doubt; inactive = no such curve, though single readings can be large or run the other way; cell line not stated here;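 note: phosphodiesterase inhibitor Ro 20-1724 added with compounds to block cAMP breakdown; nearly all actives have a fitted effect of over 60% in size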
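Cells in DMEM/10% FBS with G418 were pretreated with compounds in DMSO plus […] (300 uM stock) for 30 min at 37C. cAMP was measured by HTRF (cAMP-d2 plus anti-cAMP antibody-K) after 30 min at room temperature.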
KCNH2 3.1 inh: blocks the human KCNH2 3.1 channel isoform; activity change, % (tested at about 1.8 µM); AID 720553; U2OS KCNH2 3.1, thallium flux FluxOr; hits give low values; 340,000 compounds, 0.95% hits;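 active = maximum activity change below -70%; inconclusive = maximum activity change from -70% to -50%; inactive = maximum activity change above -50%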;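 note: thallium influx rate constant from kinetic fluorescence after stimulation buffer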
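Kinetic fluorescence (2 min after stimulation buffer) measures Tl+ influx through KCNH2 3.1 expressed by viral transduction in U2OS cells; the rate constant is normalized against DMSO controls serving as positive and negative references.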
hERG WT inh: blocks the wildtype human KCNH2 potassium channel; Q12809; U2OS, BacMam KCNH2, thallium flux FluxOr; hits give low values; activity change, % at 1.84 µM; 340,000 compounds, 0.37% hits; AID 720551;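 active = maximum activity change below -70%; inconclusive = maximum activity change between -70% and -50%; inactive = maximum activity change above -50%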
Target sequence (Q12809 whole entry, looked up): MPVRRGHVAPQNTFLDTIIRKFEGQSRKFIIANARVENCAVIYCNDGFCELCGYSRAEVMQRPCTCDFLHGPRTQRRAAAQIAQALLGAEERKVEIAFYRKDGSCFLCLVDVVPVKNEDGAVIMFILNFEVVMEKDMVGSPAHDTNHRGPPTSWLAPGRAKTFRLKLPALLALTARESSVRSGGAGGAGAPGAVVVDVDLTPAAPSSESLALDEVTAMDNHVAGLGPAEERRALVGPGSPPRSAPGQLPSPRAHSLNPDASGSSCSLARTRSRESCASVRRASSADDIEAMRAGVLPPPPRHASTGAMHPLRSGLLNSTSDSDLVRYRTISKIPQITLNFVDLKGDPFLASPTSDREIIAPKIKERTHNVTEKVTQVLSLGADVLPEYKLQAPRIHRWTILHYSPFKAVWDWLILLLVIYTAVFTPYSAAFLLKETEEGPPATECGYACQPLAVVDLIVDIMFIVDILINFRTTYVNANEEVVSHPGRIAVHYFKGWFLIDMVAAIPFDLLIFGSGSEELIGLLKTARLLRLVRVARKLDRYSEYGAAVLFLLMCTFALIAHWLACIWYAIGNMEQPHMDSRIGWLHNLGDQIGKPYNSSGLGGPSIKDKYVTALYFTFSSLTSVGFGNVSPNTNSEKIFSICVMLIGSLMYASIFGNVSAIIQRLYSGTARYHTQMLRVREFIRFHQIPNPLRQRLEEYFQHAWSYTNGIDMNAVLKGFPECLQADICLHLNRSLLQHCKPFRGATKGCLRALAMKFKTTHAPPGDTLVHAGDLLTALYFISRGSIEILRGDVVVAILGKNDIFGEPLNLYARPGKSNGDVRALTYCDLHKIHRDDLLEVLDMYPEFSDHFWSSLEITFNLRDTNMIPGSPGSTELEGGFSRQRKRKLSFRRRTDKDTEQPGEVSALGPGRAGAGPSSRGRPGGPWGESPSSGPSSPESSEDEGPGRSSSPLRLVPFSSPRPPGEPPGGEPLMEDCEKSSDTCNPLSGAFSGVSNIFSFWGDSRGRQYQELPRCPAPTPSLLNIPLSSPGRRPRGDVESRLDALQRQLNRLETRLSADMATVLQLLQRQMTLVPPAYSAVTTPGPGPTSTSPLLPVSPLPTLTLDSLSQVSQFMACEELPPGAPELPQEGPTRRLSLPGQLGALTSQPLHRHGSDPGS
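U2OS cells were transduced with wild-type KCNH2 virus (2.03 x 10^8 / mL) for 4 h at room temperature, then cultured overnight at 37 C. Thallium flux was read with FluxOr dye. Rate constants were normalized to DMSO controls.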
Akt phos inh: Akt phosphorylation inhibition | Neuro2A IGF-stimulated pAkt S473 HTRF, 20 min; hits give low values | activity change, % for hits at 50 µM | 360,000 compounds, 0.32% hits | AID 651550; in the data active = activity change below about -80%; inconclusive = mostly about -51% to -80%
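Neuro2A cells (4,500/well, DMEM with 0.5% FBS) were treated with compound at a single 50 µM final concentration, stimulated with 6 nM IGF for 20 min at 37 °C, and lysed. Phospho-Akt Ser473 was read by HTRF as 665/615 ratio ×10^4.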
Glioma ERSR ind: induces the endoplasmic reticulum stress response in human glioma cells; U87-MG GRP78 promoter luciferase reporter, 16 h; 420,000 compounds, 0.02% hits; Potency, µM, most hits filed as activators; active = well fitted activation curve with a large enough effect; inconclusive = small, poorly fitted or top-dose-only effect; inactive = no such curve, though single readings can be large or run the other way; note: series mostly up to about 76 µM; nearly all actives have a fitted effect of over 35% in size
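Stably transfected U87-MG glioma cells carrying a GRP78-based luciferase sensor; 16 h compound incubation. Luminescence end-point read 10 min after Bright-Glo addition at room temperature.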
gsp antag: antagonists of gsp mutant (McCune-Albright syndrome); gsp-mutant cells, cAMP HTRF, 30 min; Potency, µM (highest dose often 76.9 µM), hits mostly inhibitors; 340,000 compounds, 0.4% hits; AID 624288; calls by dose curve; cell line not stated here;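 note: intracellular cAMP measured with PDE inhibitor Ro 20-1724 present during compound exposure; nearly all actives have a fitted effect of over 65% in size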
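Cells in G418 medium, seeded 16-24 h, 37C; buffer exchange to DPBS + 1 mM CaCl2, 0.5 mM MgCl2, 0.05% BSA; cpds in DMSO + […] (300 uM stock), 30 min 37C; HTRF cAMP detection.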
Numbers stand for hits; [ ] = another dose, or the depositor's remark.

Results for CCC(=O)N1CCc2cc(S(=O)(=O)N(C)c3ccc(OC)cc3OC)ccc21 ?
gsp ag: inactive; KCNH2 3.1 inh: inactive; hERG WT inh: inactive; Akt phos inh: inactive; Glioma ERSR ind: inactive; gsp antag: inactive

What do the screens show for `CCOCCn1ccc2c(OCC(=O)Nc3ccc(OC)c(OC)c3)cccc2c1=O`?
gsp ag: inactive[15.4 µM]; KCNH2 3.1 inh: inactive; hERG WT inh: inactive; Akt phos inh: inactive; Glioma ERSR ind: inactive; gsp antag: 35µM

What do the screens show for `COc1c(C)cc(S(=O)(=O)N2CCCC2)c(C)c1C`?
gsp ag: inactive; KCNH2 3.1 inh: inactive; hERG WT inh: inactive; Akt phos inh: inactive; Glioma ERSR ind: inactive; gsp antag: inconclusive

What do the screens show for `COc1cccc(CN2Cc3cccc4c3[C@H](C=CC4)CC2=O)c1`?
Glioma ERSR ind: inactive

Results for COc1ccc(-c2csc(NC(=O)c3ccccc3NS(=O)(=O)c3ccc(C)cc3)n2)cc1 ?
gsp ag: inconclusive; KCNH2 3.1 inh: inactive; hERG WT inh: inactive; Akt phos inh: inactive; Glioma ERSR ind: inactive; gsp antag: inconclusive

What do the screens show for `COc1ccc(CN2CCN(Cc3ccc4ccccc4c3)CC2)cc1OC`?
gsp ag: inactive[15.4 µM]; KCNH2 3.1 inh: -87.6; hERG WT inh: inactive; Akt phos inh: inactive; Glioma ERSR ind: inactive; gsp antag: inactive

How did CCCCN(C(=O)c1ccc2c(c1)OCO2)C1CCS(=O)(=O)C1 (stereo not given) do in these assays?
gsp ag: inactive[15.4 µM]; KCNH2 3.1 inh: -76; hERG WT inh: inactive; Akt phos inh: inactive; Glioma ERSR ind: inactive; gsp antag: inactive

How did COC(=O)c1c(OCc2ccccn2)cc(=O)n2c1CCN(C(=O)c1n[nH]c3c1CCCC3)CC2 do in these assays?
Glioma ERSR ind: inactive

Results for COc1ccccc1N1CCN(c2ccnc3cc(Cl)ccc23)CC1 ?
gsp ag: inactive; KCNH2 3.1 inh: inactive; hERG WT inh: inactive; Akt phos inh: inactive; Glioma ERSR ind: inactive; gsp antag: inactive

What do the screens show for `CNc1ccc(/C=C/c2ccnc3ccccc23)cc1`?
Glioma ERSR ind: inactive

How did Cc1ccc(C(=O)Cn2nnc(-c3cccs3)n2)cc1 do in these assays?
gsp ag: inconclusive; KCNH2 3.1 inh: inactive; hERG WT inh: inactive; Akt phos inh: inactive; Glioma ERSR ind: inactive; gsp antag: 50µM

How did CCCN1C(=O)/C(=C/c2ccc(N3CCCC3)c(C)c2)NC1=S do in these assays?
gsp ag: inactive; KCNH2 3.1 inh: inconclusive; hERG WT inh: inactive; Akt phos inh: inactive; Glioma ERSR ind: inactive; gsp antag: inactive

How did CCCCS(=O)(=O)NC1=NCN(CCOC(=O)c2ccccc2)CN1 do in these assays?
gsp ag: inactive; KCNH2 3.1 inh: inactive; hERG WT inh: inactive; Akt phos inh: -103%; Glioma ERSR ind: inactive; gsp antag: inactive

Results for COc1cc(C(=O)Nc2ccc(S(=O)(=O)Nc3nccc(C)n3)cc2)cc(OC)c1OC ?
gsp ag: inactive; KCNH2 3.1 inh: inactive; hERG WT inh: inactive; Akt phos inh: inactive; Glioma ERSR ind: 32µM; gsp antag: inactive

Results for COC(=O)c1sc(-c2cccs2)cc1NC(=O)/C=C/C(=O)O ?
gsp ag: inconclusive; KCNH2 3.1 inh: inactive; hERG WT inh: inactive; Akt phos inh: inactive; Glioma ERSR ind: inactive; gsp antag: 22.4µM

What do the screens show for `CC1CC1C(=O)OCc1cc(=O)n2cc(Br)ccc2n1` (stereo not given)?
gsp ag: inconclusive; KCNH2 3.1 inh: inactive; hERG WT inh: inactive; Akt phos inh: inactive; Glioma ERSR ind: inactive; gsp antag: inactive

Results for Cc1cc(N2C(=O)C(O)=C(C(=O)c3ccco3)C2c2ccc(O)cc2)no1 (stereo not given) ?
gsp ag: inconclusive; KCNH2 3.1 inh: inactive; hERG WT inh: inactive; Akt phos inh: inactive; Glioma ERSR ind: inactive; gsp antag: inactive

Results for O=C(/C=C/c1ccc(Cl)cc1)N1CCN(c2ccc(Cl)cc2[N+](=O)[O-])CC1 ?
gsp ag: inactive; KCNH2 3.1 inh: -96; hERG WT inh: -133; Akt phos inh: inactive; Glioma ERSR ind: inactive; gsp antag: inactive

What do the screens show for `Cc1ccc(C(=O)Nc2nc(=O)n(C(=O)C3CC3)s2)cc1`?
gsp ag: inactive; KCNH2 3.1 inh: inactive; hERG WT inh: inactive; Akt phos inh: inactive; Glioma ERSR ind: inactive; gsp antag: inconclusive

Results for COc1cc(C(=O)Nc2ccc3c(c2)Cc2ccccc2-3)cc(OC)c1OC ?
gsp ag: inactive; KCNH2 3.1 inh: -91; hERG WT inh: inactive; Akt phos inh: inactive; Glioma ERSR ind: inactive; gsp antag: inactive

What do the screens show for `Cc1cc(NC(=O)CSc2ccc3nnc(-c4ccccn4)n3n2)no1`?
gsp ag: 6.31µM; KCNH2 3.1 inh: inactive; hERG WT inh: inactive; Akt phos inh: inactive; Glioma ERSR ind: inactive; gsp antag: inactive

What do the screens show for `Cc1cccc(-c2cc3nc(C)cc(N4CC(C)CC(C)C4)n3n2)c1` (stereo not given)?
gsp ag: inactive; KCNH2 3.1 inh: -120.0; hERG WT inh: inactive; Akt phos inh: inactive; Glioma ERSR ind: inactive; gsp antag: inactive

How did CCOC(=O)c1sc(NC(=O)c2c(OC)cccc2OC)nc1C do in these assays?
gsp ag: inactive; KCNH2 3.1 inh: inactive; hERG WT inh: inactive; Akt phos inh: -119%; Glioma ERSR ind: inactive; gsp antag: inactive

Results for CCN(C(=O)c1ccc2c(c1)OCO2)C1CCS(=O)(=O)C1 (stereo not given) ?
gsp ag: inactive[15.4 µM]; KCNH2 3.1 inh: inactive; hERG WT inh: inactive; Akt phos inh: inactive; Glioma ERSR ind: inactive; gsp antag: inactive

Results for COCCn1c(-c2ccc(Br)cc2)csc1=Nc1cccnc1 ?
gsp ag: inactive[15.4 µM]; KCNH2 3.1 inh: -79; hERG WT inh: inactive; Akt phos inh: inactive; Glioma ERSR ind: inactive; gsp antag: inactive

What do the screens show for `Cc1cc(Nc2ccccc2C(=O)O)ccc1Cl`?
Glioma ERSR ind: inactive

What do the screens show for `Cc1cc(C)c(CN2CCN(Cc3ccc(C)o3)C(CCO)C2)c(-n2cccn2)c1` (stereo not given)?
gsp ag: inactive[15.4 µM]; KCNH2 3.1 inh: -72.4; hERG WT inh: inactive; Akt phos inh: inactive; Glioma ERSR ind: inactive; gsp antag: inactive

What do the screens show for `Cc1ccc2c(c1)-c1cc(C)nn1C(c1sccc1C)N2` (stereo not given)?
gsp ag: inactive; KCNH2 3.1 inh: inactive; hERG WT inh: -155.3; Akt phos inh: inactive; Glioma ERSR ind: inactive; gsp antag: inactive

What do the screens show for `COC(=O)c1sc(-c2ccccc2)cc1NC(C)=O`?
gsp ag: inactive[15.4 µM]; KCNH2 3.1 inh: inactive; hERG WT inh: inactive; Akt phos inh: inactive; Glioma ERSR ind: inactive; gsp antag: inactive
